This is part of a sample that, as a whole, favours compounds with a hit. Of some 79,000 tested, about 15% had one in any assay. The source made the active and inactive calls. Cut-off read from the data, not from the text of the source: active = growth inhibition above about 70%; inactive = the rest. Where a SMILES comes first, the peptide text is derived from it. Bridges are numbered along the chain shown (N, C = ends). [ ]: non-standard residue; d: D form. The star is where a group is joined. Cbz = O=C(OCc1ccccc1)*; Aib = CC(C)(N)C(=O)O; OBn = c1ccc(CO*)cc1; βAla = NCCC(=O)O

The nature of this assay: NCI Yeast Anticancer Drug Screen. Data for the mlh1 rad18 strain (AID 175). The following applies: S. cerevisiae mlh1 rad18 strain growth inhibition; at 50.0 µM; hits give high values. Put shortly:
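Read-out is yeast growth inhibition, calculated against vehicle-only controls. The compound was applied to a strain engineered with DNA damage repair alterations.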
`CCOC(=O)C(C#N)=C1c2ccccc2Oc2ccccc21`: the growth inhibition is -1.15% (inactive).
The figure for `COC(=O)C[CH2][Ge]([CH3])([CH3])[S]c1ccccc1` is 18.1% (inactive); for `CN(C1c2ccccc2Oc2ccccc21)S(=O)(=O)c1ccc([N+](=O)[O-])cc1` it is 40.1% (inactive); for `Nc1cccc2sccc12` it is -3.35% (inactive).
Turning to `Cc1ccc(OC(=O)c2cccs2)cc1`, the growth inhibition was 22.1% (inactive).
With `N#CN=CN1CCN(c2ccccc2)CC1`, the growth inhibition was -11.9% (inactive).
In the case of `Cc1ccc(NC(=O)CN2CCCCC2)cc1`, the growth inhibition is -21.9% (inactive).
The figure for `COc1ccc(-c2cc(-c3ccccc3)c(C#N)c(=O)n2C2OC(CO)C(O)C(O)C2O)cc1` (stereo not given) is -2.05% (inactive); for `Cc1cccc(C(O)(c2cccc(C)c2)C2(O)CCCCC2)c1` it is 6.9% (inactive); for `COC(=O)c1ccccc1-n1c(-c2ccc([N+](=O)[O-])cc2)csc1=NC(=O)c1cccc([N+](=O)[O-])c1` it is 12.7% (inactive).
As for `Cc1ccc(S(=O)(=O)NC(=O)NCc2cccc(Cl)c2)cc1`, the growth inhibition was 6.3% (inactive).
Regarding `COC1OC(COS(C)(=O)=O)C2OC(C)(C)OC12` (stereo not given), the growth inhibition is 21.9% (inactive).
Take `N#CC(c1ccccc1)N(CCCCCCN(C(=O)c1ccccc1)C(C#N)c1ccccc1)C(=O)c1ccccc1` (stereo not given): the growth inhibition is -29.1% (inactive).
For the molecule `CC1(C)C(C(=O)/C=C2\Nc3ccccc3C2(C)C)=Nc2ccccc21`, the growth inhibition was -7.85% (inactive).
As to `O=S(=O)(c1ccccc1)N1CN(S(=O)(=O)c2ccccc2)CN(S(=O)(=O)c2ccccc2)C1`, the growth inhibition was 6.35% (inactive).
The figure for `CCCCC1=CC1(C#N)[N+](=O)[O-]` (stereo not given) is 27.8% (inactive); for `CC1(C)NC(=O)C(NC(=O)C(CC(=O)OCc2ccccc2)NC(=O)OCc2ccccc2)CCCCNC(=O)CCNC1=O` (stereo not given) (Cbz-D(OBn)K[Aib][βAla]; lactam 2-C; configuration not given here) it is 1.3% (inactive).
Take `CC(=O)c1ccc2c(c1)-c1ccccc1C(=O)C2=O`: the growth inhibition was 5.85% (inactive).
As for `Cn1c(=O)nc2n(C)c3ccccc3cc-2c1=O`, the growth inhibition is 1.8% (inactive).
As to `COc1cc2c(cc1OC)C(=O)N(c1ccc(O)cc1)C2=O`, the growth inhibition was 3.9% (inactive).
Consider `O=C(NNc1ccccc1)NNc1ccccc1` (tested in a mixture with another compound), for which the growth inhibition was 1.65% (inactive).
With `C/C(=N/NC(=O)CC#N)c1ccccc1`, the growth inhibition was 0.4% (inactive).
`Cc1cc(C)n(-c2ccc([N+](=O)[O-])cn2)n1`: the growth inhibition was 5.25% (inactive).
On to `CC(C(=O)c1ccncc1)c1ccccn1` (stereo not given), for which the growth inhibition was 3.5% (inactive).
In the case of `CCSc1ccc2c3c(cccc13)C(=O)N(CCc1ccccn1)C2=O` it was 2.8% (inactive); in that of `O=c1cc([O-])[n+](C2OC(CO)C(O)C2O)c2sccn12` (stereo not given), -2.8% (inactive).
Regarding `CC(=O)Nc1ccc2c(c1)CCCC2`, the growth inhibition is -16.4% (inactive).
`CC1(C)C([N+](C)(C)C)CS1(=O)=O` (stereo not given): the growth inhibition is -6.45% (inactive).
Take `CCc1cc(C(C)(C)C)cc(C(C)(C)C)c1O`: the growth inhibition was 2.2% (inactive).
As for `Cc1cccc(NC(=S)NCCc2ccccn2)c1`, the growth inhibition was 5.5% (inactive).
For `COC1OC2COC(c3ccccc3)OC2C(OC(C)=O)C1OS(=O)(=O)c1ccc(C)cc1` (stereo not given), the growth inhibition is 28.8% (inactive).
Consider `Cc1nc(N)c2c(n1)C(Cc1ccccc1)N(C(=O)c1ccccc1)C2` (stereo not given), for which the growth inhibition was -17.4% (inactive).
Turning to `COC(=O)C12OCC34C(CC5C(C)=C(O)C(=O)CC5(C)C3C(O)C1O)OC(=O)C(OC(C)=O)C24` (stereo not given), the growth inhibition is 84.2% (active).
Turning to `Cn1c(COC(=O)NC2CCCCC2)c(COC(=O)NC2CCCCC2)c2ccc3cc(C=O)ccc3c21`, the growth inhibition was -27.3% (inactive).
`C[Si](C)(C)Nc1ncnc2c1ncn2[Si](C)(C)C`: the growth inhibition is 7.05% (inactive).
In the case of `O=[N+]([O-])c1ccc(OC(=S)N2CCOCC2)cc1` it was -0.65% (inactive).
As for `O=C1c2ccccc2-c2cccc(I)c21`, the growth inhibition is -7.4% (inactive).
As to `CCN(CC)C(=O)c1cncc(C(N)=O)c1`, the growth inhibition was 14.2% (inactive).
With `CSC(=S)/C(=C/Nc1ccccn1)c1ccccc1`, the growth inhibition is 14.9% (inactive).
In the case of `O=c1cc(-c2ccccc2)[nH]c2[nH]n(-c3ccccc3)c(=O)c12` it was 16.4% (inactive).

The values are drawn from PubChem BioAssay (NCI).
